Source: PubChem BioAssay
The source made the active and inactive calls. Unless noted, no rule for the calls is given here.

Key:
[1] = compounds binding Alexa647 anti-His antibody – biochemical, small-molecule microarray, 635 nm fluorescence, artefact control for SMM control protein annotation, primary screen (AID 1128); settings: higher = more signal;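 also: score merges feature fluorescence with signal-to-noise for each printed compound spot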
[2] = system: Human papillomavirus type 1a E7 protein (residues 1-88); test: HPV1a E7 small-molecule binders, primary screen, biochemical, small-molecule microarray, residues 1-88, 635 nm (AID 1129); settings: small-molecule microarray binding, fluorescence 635 nm; higher = more signal
[3] = target: Focal adhesion kinase 1 (Homo sapiens) (UniProt Q05397); test: PTK2 protein binding on printed compound slides – biochemical, small-molecule microarray, 635/667 nm fluorescence, BSA, DTT, primary screen (AID 1130); settings: 635 nm fluorescence, higher = more signal;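 also: composite of spot emission at 667 nm and signal to noise over triplicate slides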
[4] = system: Fibrinogen (Alexa647-labelled); test: Alexa647-fibrinogen binding to printed small molecules – biochemical, small-molecule microarray, 635/667 nm fluorescence, artefact control for SMM control-protein annotation, profiling panel (AID 1131); settings: fibrinogen-A647 binding fluorescence, higher = more signal;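 also: z-score merges 667 nm fluorescence with per-spot signal-to-noise over triplicate slides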
[5] = target: Follistatin (Homo sapiens) (UniProt P19883); test: FST protein binding to printed compounds – biochemical, small-molecule microarray, 635/667 nm fluorescence, primary screen (AID 1132); settings: 635 nm fluorescence, higher = more signal
[6] = target: Fibroblast growth factor 2 (Homo sapiens) (UniProt P09038); test: basic fibroblast growth factor binding to printed compounds – biochemical, small-molecule microarray, 635/667 nm fluorescence, primary screen (AID 1133); settings: FGF2, fluorescence 635/667, higher = more signal
[7] = JC-1 mitochondrial potential readout, lung cancer cells – cell-based, A549, JC-1 fluorescence, basal, 24 h, 100 nL, profiling panel (AID 1138); settings: higher = more signal;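 also: A549 lung adenocarcinoma cells under basal conditions with no added stimulus; test concentration not given here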
Lefty1 = Lefty1 protein binding to printed compounds – biochemical, small-molecule microarray, 635/667 nm fluorescence, primary screen (AID 1139); settings: fluorescence 635/667, higher = more signal
[8] = system: wheat germ agglutinin (Triticum aestivum), Alexa647-labelled; test: Alexa647-WGA lectin binding to printed small molecules – biochemical, small-molecule microarray, 635/667 nm fluorescence, artefact control for SMM control-protein annotation, profiling panel (AID 1140); settings: WGA-A647 binding, 635 nm fluorescence, higher = more signal;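 also: score merges 667 nm feature emission with signal to noise over triplicate slides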
[9] = target: Luciferin 4-monooxygenase (Photinus pyralis) (UniProt P08659); test: inhibition of purified Photinus pyralis luciferase – biochemical, luminescence, purified enzyme, 2006 set, primary screen (AID 1141); settings: purified firefly luciferase, SteadyGlo luminescence, 30 min; higher = more signal, called active from +8 up or from −8 down;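 also: cell-free assay with purified firefly luciferase at 100 ng per well in PBS; test concentration not given here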
[10] = system: Wnt5a (protein binding on small-molecule microarray); test: small molecules binding Wnt5a protein – biophysical, small-molecule microarray, 635/667 nm fluorescence, primary screen (AID 1142); settings: 635 nm fluorescence, higher = more signal;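 also: fluorescence read at 667 nm with signal to noise per printed feature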
[11] = ATP-based viability of Huh7 replicon cells – cell-based, CellTiter-Glo luminescence, basal, 48 h, cytotoxicity control for HCV replication inhibitor project, primary screen (AID 1143); settings: higher = more signal, called active from +8 up or from −8 down;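 also: Huh7 hepatoma cells carrying a hepatitis C replication reporter with no stimulus; test concentration not given here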
[12] = Pseudomonas biofilm growth suppression – PAO1 strain, BacTiter-Glo luminescence, LB-PBS, primary screen (AID 1144); settings: P. aeruginosa PAO1 biofilm, 12 h, higher = more signal
[13] = basal CRE-LacZ reporter activity in PC12 – cell-based, unstimulated, primary screen (AID 1145); settings: no forskolin, luminescence, 4.5 h, higher = more signal, called active from +8 up or from −8 down
[14] = forskolin-driven CRE-LacZ activity in PC12 – cell-based, CRE-LacZ reporter, forskolin-stimulated, primary screen (AID 1146); settings: luminescence, 4.5 h, higher = more signal, called active from +8 up or from −8 down;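 also: PC12 cells with 6xCRE LacZ reporter stimulated by forskolin 10 µM; beta-galactosidase reporter signal reflecting CREB driven transcription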
[15] = target: Streptavidin (Streptomyces avidinii) (UniProt P22629); test: compounds binding control protein streptavidin – biophysical, small-molecule microarray, 635/667 nm fluorescence, artefact control for SMM compound annotation, primary screen (AID 1147); settings: higher = more signal;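 also: signal reflects streptavidin binding to arrayed compounds as a control protein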
[16] = probe aInhba binding on compound microarray – biochemical, small-molecule microarray, 635/667 nm fluorescence, primary screen (AID 1148); settings: higher = more signal;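 also: score merges 667nm spot fluorescence with signal-to-noise for antibody binding to printed compounds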
Torsin-1A (Homo sapiens) [17] = target: Torsin-1A (Homo sapiens) (UniProt O14656); test: TOR1A wild-type binding on microarray – cell lysate, small-molecule microarray, lysate, 635/667 nm, primary screen (AID 1149); settings: COS7 hTOR1A-WT lysate, 635 nm fluorescence, higher = more signal
Torsin-1A (Homo sapiens) [18] = target: Torsin-1A (Homo sapiens) (UniProt O14656); test: torsin A mutant lysate binding on microarrays – cell lysate, small-molecule microarray, COS7 lysate, 635/667 nm fluorescence, primary screen (AID 1150); settings: COS7 hTOR1A mutant lysate, 635 nm fluorescence, higher = more signal;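 also: score pools 667 nm emission and signal to noise measuring lysate protein binding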
[19] = system: Sonic hedgehog protein (Shh); test: Sonic hedgehog microarray binding compounds – biochemical, small-molecule microarray, 635/667 nm fluorescence, primary screen (AID 1151); settings: 635 nm fluorescence, higher = more signal;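 also: Shh protein binding to compounds spotted on small-molecule microarray slides; score combines spot fluorescence intensity with signal-to-noise across triplicate slides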

Fibroblast growth factor 2 (Homo sapiens), sequence (P09038 whole entry, looked up): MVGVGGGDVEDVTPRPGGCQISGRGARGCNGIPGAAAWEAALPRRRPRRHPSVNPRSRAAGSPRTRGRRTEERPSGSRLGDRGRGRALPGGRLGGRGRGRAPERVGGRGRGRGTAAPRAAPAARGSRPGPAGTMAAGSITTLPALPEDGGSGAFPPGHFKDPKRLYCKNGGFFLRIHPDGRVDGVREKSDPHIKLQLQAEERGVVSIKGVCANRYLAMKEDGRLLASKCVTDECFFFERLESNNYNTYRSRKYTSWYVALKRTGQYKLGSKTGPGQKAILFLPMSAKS
Follistatin (Homo sapiens), sequence (P19883 whole entry, looked up): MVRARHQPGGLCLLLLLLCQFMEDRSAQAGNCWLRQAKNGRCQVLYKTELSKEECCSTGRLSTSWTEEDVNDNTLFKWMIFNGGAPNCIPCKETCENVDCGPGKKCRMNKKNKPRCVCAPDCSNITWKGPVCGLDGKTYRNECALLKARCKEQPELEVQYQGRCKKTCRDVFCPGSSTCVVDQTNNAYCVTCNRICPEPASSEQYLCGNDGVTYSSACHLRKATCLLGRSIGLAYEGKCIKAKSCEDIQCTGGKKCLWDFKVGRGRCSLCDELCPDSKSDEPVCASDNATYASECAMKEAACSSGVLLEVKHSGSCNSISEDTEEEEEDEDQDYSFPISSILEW
Streptavidin (Streptomyces avidinii), sequence (P22629 whole entry, looked up): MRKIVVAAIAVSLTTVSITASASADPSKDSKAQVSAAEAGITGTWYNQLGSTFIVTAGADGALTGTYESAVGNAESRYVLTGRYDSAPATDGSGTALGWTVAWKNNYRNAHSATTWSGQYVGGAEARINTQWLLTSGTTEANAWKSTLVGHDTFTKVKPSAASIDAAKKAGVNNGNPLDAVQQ
Focal adhesion kinase 1 (Homo sapiens), sequence (Q05397 whole entry, looked up): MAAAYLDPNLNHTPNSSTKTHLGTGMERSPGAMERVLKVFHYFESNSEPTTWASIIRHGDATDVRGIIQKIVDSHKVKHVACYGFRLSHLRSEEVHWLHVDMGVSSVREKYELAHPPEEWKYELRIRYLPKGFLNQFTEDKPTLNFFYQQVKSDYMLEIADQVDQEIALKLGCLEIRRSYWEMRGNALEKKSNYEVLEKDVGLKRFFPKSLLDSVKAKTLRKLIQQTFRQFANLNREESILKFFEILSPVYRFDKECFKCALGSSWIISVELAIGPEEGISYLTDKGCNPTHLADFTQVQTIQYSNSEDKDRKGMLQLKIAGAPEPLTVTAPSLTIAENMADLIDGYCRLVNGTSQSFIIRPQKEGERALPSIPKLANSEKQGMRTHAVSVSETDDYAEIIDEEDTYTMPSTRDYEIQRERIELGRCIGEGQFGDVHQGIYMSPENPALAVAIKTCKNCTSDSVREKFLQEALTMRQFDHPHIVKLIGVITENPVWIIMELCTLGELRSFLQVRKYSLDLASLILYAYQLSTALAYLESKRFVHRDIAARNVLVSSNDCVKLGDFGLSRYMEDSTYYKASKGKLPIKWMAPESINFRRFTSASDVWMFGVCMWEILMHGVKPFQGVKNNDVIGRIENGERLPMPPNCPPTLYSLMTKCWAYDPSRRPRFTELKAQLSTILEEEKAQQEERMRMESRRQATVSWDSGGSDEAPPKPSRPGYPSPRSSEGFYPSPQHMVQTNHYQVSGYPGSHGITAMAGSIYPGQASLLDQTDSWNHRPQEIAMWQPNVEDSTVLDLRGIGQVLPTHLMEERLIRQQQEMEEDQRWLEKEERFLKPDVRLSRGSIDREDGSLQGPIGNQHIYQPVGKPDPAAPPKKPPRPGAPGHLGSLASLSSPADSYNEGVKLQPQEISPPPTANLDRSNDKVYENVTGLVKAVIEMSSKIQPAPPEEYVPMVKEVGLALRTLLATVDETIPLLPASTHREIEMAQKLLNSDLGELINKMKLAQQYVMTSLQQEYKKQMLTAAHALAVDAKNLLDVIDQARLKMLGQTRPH
Torsin-1A (Homo sapiens), sequence (O14656 whole entry, looked up): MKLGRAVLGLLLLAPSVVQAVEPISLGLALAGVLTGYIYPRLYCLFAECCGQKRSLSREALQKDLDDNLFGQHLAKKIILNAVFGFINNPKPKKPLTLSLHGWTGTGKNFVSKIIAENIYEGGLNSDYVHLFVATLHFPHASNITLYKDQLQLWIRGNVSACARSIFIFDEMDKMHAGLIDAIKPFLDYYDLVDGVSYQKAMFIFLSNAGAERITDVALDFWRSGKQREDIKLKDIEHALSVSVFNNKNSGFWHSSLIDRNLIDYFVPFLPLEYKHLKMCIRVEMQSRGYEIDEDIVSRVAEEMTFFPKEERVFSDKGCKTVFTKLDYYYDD
Luciferin 4-monooxygenase (Photinus pyralis), sequence (P08659 whole entry, looked up): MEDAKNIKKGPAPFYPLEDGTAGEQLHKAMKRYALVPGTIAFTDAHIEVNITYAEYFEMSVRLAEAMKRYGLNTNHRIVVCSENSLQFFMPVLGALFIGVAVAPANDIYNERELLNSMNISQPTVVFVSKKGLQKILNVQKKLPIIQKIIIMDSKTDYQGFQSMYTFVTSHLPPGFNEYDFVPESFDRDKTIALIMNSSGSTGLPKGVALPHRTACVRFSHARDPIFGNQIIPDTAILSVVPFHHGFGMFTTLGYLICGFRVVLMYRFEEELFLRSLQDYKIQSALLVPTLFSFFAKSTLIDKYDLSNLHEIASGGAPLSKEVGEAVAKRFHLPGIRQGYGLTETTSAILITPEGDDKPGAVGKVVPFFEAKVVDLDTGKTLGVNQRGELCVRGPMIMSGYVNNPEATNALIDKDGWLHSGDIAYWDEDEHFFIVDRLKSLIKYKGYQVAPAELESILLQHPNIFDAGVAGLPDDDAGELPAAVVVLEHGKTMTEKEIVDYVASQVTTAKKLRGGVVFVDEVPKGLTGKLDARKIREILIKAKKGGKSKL

| Structure (SMILES) | composite z-score [1] | composite z-score [2] | composite z-score [3] | composite z-score [4] | composite z-score [5] | composite z-score [6] | z-score [7] | composite z-score (Lefty1) | composite z-score [8] | z-score [9] | composite z-score [10] | z-score [11] | z-score [12] | z-score [13] | z-score [14] | composite z-score [15] | composite z-score [16] | composite z-score (Torsin-1A (Homo sapiens) [17]) | composite z-score (Torsin-1A (Homo sapiens) [18]) | composite z-score [19] |
| --- | --- | --- | --- | --- | --- | --- | --- | --- | --- | --- | --- | --- | --- | --- | --- | --- | --- | --- | --- | --- |
| COc1ccc(NN2C(C(O)c3ccc(OC)cc3)C=CC3C(=O)N(C4CCCCC4)C(=O)C32)cc1 (stereo not given) | 0.679 | 1.18 | 0.349 | 0.92 | 0.977 | -0.0659 | 0.017 | 0.433 | 0.701 | 1.25 (inactive) | 0.219 | -0.914 (inactive) | -0.257 (inactive) | -0.163 (inactive) | -0.211 (inactive) | 0.964 | -0.0313 | 0.118 | 0.202 | 0.0867 |
| COCCOC(=O)N1C(=O)[C@@]2(c3cc(C#CC4(O)CCCCCC4)ccc31)[C@H](c1ccc(OCCO)cc1)N1[C@H](c3ccccc3)[C@H](c3ccccc3)OC(=O)[C@H]1[C@@H]2C(=O)N1CCCCCCC1 | 0.459 | 1.21 | 0.175 | 0.95 | 1.39 | 1.47 | -1.31 | 1.16 | 1.32 | -1.34 (inactive) | 0.539 | -4.81 (inactive) | -0.227 (inactive) | 0.212 (inactive) | -0.325 (inactive) | 1.68 | 1.63 | 1.12 | 1.12 | 2 |
| CCCC[C@@H]1C[C@H]1[C@@H](NC(=O)Cc1ccccc1)c1ccc(Cl)cc1 | 1.84 | 1.18 | 1.53 | 1.02 | 0.841 | -0.272 | -2.79 | -0.297 | 1.25 | 0.957 (inactive) | 0.545 | -3.44 (inactive) | 1.19 (inactive) | 0.962 (inactive) | 0.56 (inactive) | 2.32 | -0.0002 | 0.578 | 0.311 | -0.22 |
| CN1C(=O)C2C=CC(C(O)c3ccc(-c4ccccc4)s3)N(Nc3ccccc3)C2C1=O (stereo not given) | 1.33 | 1.19 | 0.283 | 0.96 | 1.12 | -0.0002 | 0.5 | -0.304 | 1.07 | 0.17 (inactive) | -0.24 | 0.809 (inactive) | -0.46 (inactive) | 0.429 (inactive) | -0.666 (inactive) | 2.23 | 0.395 | 0.0922 | 0.271 | -0.212 |
| C=CCNC(=O)[C@H]1[C@@H]2C(=O)O[C@@H](c3ccccc3)[C@@H](c3ccccc3)N2[C@@H](c2ccccc2OCCO)[C@]12C(=O)N(C(=O)OCCOC)c1ccccc12 | 1.23 | 1.22 | 0.706 | 0.887 | 0.465 | 0.849 | -0.276 | 0.583 | 1.07 | 0.206 (inactive) | 0.307 | -4.39 (inactive) | 0.369 (inactive) | -0.195 (inactive) | 6.34 (inactive) | 0.618 | -0.358 | -0.025 | 0.664 | 1.14 |
